Source: PubChem (National Center for Advancing Translational Sciences (NCATS))
IL1B secr inh = qHTS for Inhibitors of Inflammasome Signaling: IL-1-beta AlphaLISA Primary Screen. THP-1 LPS/ATP IL-1B secretion, AlphaLISA, 16 h; hits give low values. 360,000 compounds, 4.7% hits. activity change, % at 57.5 µM. AID 743279, 2014; in the data active = activity change below about -50%; inconclusive = mostly about -30% to -49%; also: % is scaled to controls: 0 for no effect and ±100 for the full control effect
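THP-1 cells pretreated 1 hr with compounds (up to 57.5 uM final), then stimulated with LPS (250 ng/mL final) plus ATP (1.25 mM final); secreted IL-1B measured by AlphaLISA after 16 hr, decreased signal indicating inhibition.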
DRD3 antagonist = qHTS of D3 Dopamine Receptor Antagonist: qHTS; AID 652054, 2013; max response, negative = inhibition, %; D3R cells, DiscoveRx beta-arrestin luminescence, antagonist mode; hits give low values; 360,000 compounds, 2.5% hits; in the data active = max response below about -50%; inconclusive = no clear call, values can overlap the other calls; also: % is scaled to controls: 0 for no effect and ±100 for the full control effect
Target sequence (P35462 whole entry, looked up): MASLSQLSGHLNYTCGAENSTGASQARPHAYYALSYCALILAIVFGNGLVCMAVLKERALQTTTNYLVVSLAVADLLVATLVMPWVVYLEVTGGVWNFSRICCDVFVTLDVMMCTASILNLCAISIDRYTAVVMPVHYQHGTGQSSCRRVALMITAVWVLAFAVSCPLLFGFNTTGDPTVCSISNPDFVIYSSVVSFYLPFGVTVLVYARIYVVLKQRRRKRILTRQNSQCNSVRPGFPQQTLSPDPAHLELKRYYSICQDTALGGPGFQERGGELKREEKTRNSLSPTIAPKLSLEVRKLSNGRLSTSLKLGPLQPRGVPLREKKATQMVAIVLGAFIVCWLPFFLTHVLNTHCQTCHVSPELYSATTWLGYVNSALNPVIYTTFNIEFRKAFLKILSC
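Cells plated overnight at 1500 cells/well, then exposed to library compounds with dopamine controls for 90 minutes at 37 degrees C. DiscoveRx reagent added for 30–60 minutes at room temperature; luminescence read, quantitative HTS format.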
DRD3 agonist = qHTS of D3 Dopamine Receptor Agonist: qHTS. 410,000 compounds, 0.58% hits. D3R DiscoveRx beta-arrestin cells, luminescence, 90 min. AID 652048, 2013. max activation, %; in the data active = max activation above about 30%; also: 0% is about no effect
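Agonist-mode cell screen: cells plated at 1500/well and incubated overnight at 37 °C, then exposed to library compounds for 90 min at 37 °C. Detection reagent was added for 30–60 min at room temperature, and luminescence was read.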
TDP1 cell noCPT = qHTS for Inhibitors of human tyrosyl-DNA phosphodiesterase 1 (TDP1): qHTS in cells in absence of CPT; DT40 Tdp1-/- hTDP1 cells, no CPT, ATP luminescence, 48 h; Potency, µM (titrated, usually from 46.2 µM), without a hit: at the highest dose activity change, negative = growth inhibition, usual class: inhibitors; 420,000 compounds, 15% hits; AID 686978, 2013; also: potency is read from the fitted curve at half-maximal effect; % is scaled to controls: 0 for no effect and ±100 for the full control effect; nearly all actives have a fitted effect of over 55% in size
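Growth of hTDP1-complemented DT40 Tdp1-knockout cells is measured by ATP luminescence after at least 48 hr compound exposure at 37 °C, with DMSO substituting for the 20 nM CPT used in the parallel screen.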
DT40 TDP1 CPT = qHTS for Inhibitors of human tyrosyl-DNA phosphodiesterase 1 (TDP1): qHTS in cells in presence of CPT | Potency, µM (top dose mostly 46.2 µM), inactives show at the highest dose activity change, negative = growth inhibition, actives largely listed as inhibitors | AID 686979, 2013 | 420,000 compounds, 12% hits | chicken DT40 Tdp1-/-;hTDP1 cells + 20 nM CPT, ATP luminescence, 48 h; also: potency is read from the fitted curve at half-maximal effect; % is scaled to controls: 0 for no effect and ±100 for the full control effect; nearly all actives have a fitted effect of over 55% in size
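Cell growth measured by CellTiter-Glo luminescence after a minimum 48 h, 37 C compound exposure with 20 nM CPT in Tdp1-knockout DT40 cells stably expressing hTDP1, seeded 400/well; qHTS titration format.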
ClpP mod = qHTS Assay for Activators of ClpP; ATP-dependent Clp protease proteolytic subunit (Bacillus subtilis (strain 168)), P80244; 340,000 compounds, 1.9% hits; Potency, µM (highest dose often 57.5 µM), without a hit: at the top dose activity change, negative = active; purified B. subtilis ClpP, FRET peptide cleavage, 20 min; active = well fitted falling curve with a large enough effect; inconclusive = small, poorly fitted or top-dose-only effect; inactive = no such curve, though single readings can be large or run the other way; also: potency is read from the fitted curve at half-maximal effect; the source files actives as falling curves though it sought activators and does not explain the sign; nearly all actives have a fitted effect of over 65% in size
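ClpP 10 microg/mL final, pH 8 Tris/KCl buffer with BSA, glycerol, Tween-20; compound pinned in; FRET-FV substrate; RT 20 min; Ex320/Em430; ΔFRET vs ADEP 5.8 microM, DMSO, no enzyme.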
* hit, by the source's call; ? = inconclusive; . = no result shown. Sampled rows, rich in hits. Any-hit rate of the full collection: about 21%. Unless noted, calls follow the shape of the dose curve; as a rule, active = well fitted inhibition curve with a large enough effect; inconclusive = small, poorly fitted or top-dose-only effect; inactive = flat fitted curve, though single readings scatter.

SMILES | IL1B secr inh | DRD3 antagonist | DRD3 agonist | TDP1 cell noCPT | DT40 TDP1 CPT | ClpP mod
COc1ccccc1CNc1ncnc2cc(OC)c(OC)cc12 | -20 | 1 | 0 | 23µM* | 21µM* | -17%
CC1CC(OC(=O)C(O)c2ccccc2)CC(C)(C)C1 (centres undefined) | . | . | 9 | 7.5µM* | ? | .
CCOCC(=O)NC1CCc2cc(OC(=O)COCC)c(OC)c(OC)c2-c2ccc(SC)c(=O)cc21 (centres undefined) | 27 | 0 | 10 | 0.15µM* | 0.023µM* | 1%
CC(C)(C)n1nnnc1C(c1cc2cc3c(cc2[nH]c1=O)OCO3)N1CCN(c2ccccc2)CC1 (centres undefined) | ? | -20 | 10 | -18% | -12% | 22µM*
O=C(NCc1ccc2c(c1)OCO2)C1CCCN(S(=O)(=O)c2cccc3cccnc23)C1 (centres undefined) | -27 | 14 | 3 | 16µM* | ? | -5%
COc1ccc(-c2nc(CSCC(=O)NCc3ccc4c(c3)OCO4)c(C)o2)cc1OC | -20 | 10 | 4 | ? | ? | -15%
COc1ccc(C(=O)Nc2nc(-c3nnn(-c4ccc(C(C)C)cc4)c3C)ns2)cc1 | . | . | -8 | 16µM* | 13µM* | ?
Cc1ccc2nc(-c3ccc(NS(=O)(=O)c4c(C)n(C)c(=O)n(C)c4=O)cc3)sc2c1 | -19 | 12 | -1 | ? | ? | 3%
Cc1oc(-c2cccc(Cl)c2)nc1CN1CCC(C(=O)N2CCN(c3ccccc3F)CC2)CC1 | -56* | -63* | -12 | 18µM* | 18µM* | -7%
CC(C)Cn1c2c(c(O)c(C(=O)Nn3c(Cc4ccccc4)nc4ccccc4c3=O)c1=O)CCCC2 | 23 | -19 | -5 | 3.7µM* | 5.2µM* | ?
O=C(O)/C=C\c1cc2c(cc1[N+](=O)[O-])OCO2 | 4 | 9 | 8 | 0% | 3% | .
COc1cccc(C2CC3(CC(C)(C)NC(=S)N3)Oc3cc(O)ccc32)c1 (centres undefined) | 0 | -29 | -2 | 9.2µM* | 12µM* | 6%
COc1ccccc1N1CCN(C(=O)c2cc3c(=O)n(Cc4cccs4)ccc3nc2C)CC1 | . | . | -8 | ? | ? | ?
CC(=O)N1CCN(C(c2ccccc2)c2nnnn2C(C)(C)C)CC1 (centres undefined) | 60 | 5 | 6 | -14% | 5% | 1%
CC1C(=O)N(Cc2cn(CCC3OCCO3)nn2)CCS(=O)(=O)N1Cc1ccc(-c2ccc(F)cc2)cc1 (centres undefined) | 17 | -9 | -6 | ? | ? | 1%
CCCOP(=O)(c1ccc(N(C)C)cc1)C(Nc1ccccc1)c1ccc(N(C)C)cc1 (centres undefined) | 6 | -6 | -6 | 2.3µM* | 8.2µM* | -10%
Cc1nc(C)c(C(=O)NCCC(c2ccccc2)c2ccccc2)o1 | 30 | 5 | -7 | 12µM* | ? | .
OCC1(Cc2ccc(F)cc2F)CCCN(Cc2ccc(Cl)cc2)C1 (centres undefined) | -23 | -83* | -21 | ? | ? | 1%
CCCn1nnnc1NCc1ccc(SC)cc1 | -58* | -4 | 6 | -4% | -9% | 1%
O=C1C=CC(=O)N1Cc1ccncc1 | -14 | -8 | 9 | -3% | 9% | -5%
Cc1ccc(S(=O)(=O)Nc2ccc(Cl)cc2)cc1NC(=O)c1cc2c(s1)CCCC2 | -64* | 1 | 8 | ? | ? | ?
CCN(CC)S(=O)(=O)c1ccc2[nH]cc(C(=O)NC3CC3)c(=O)c2c1 | 31 | 7 | 5 | ? | ? | -27%
O=Nc1c(O)n(Cc2cccc(Cl)c2)c2ccccc12 | -68* | 1 | 0 | -28% | 1% | -1%
